Screening results from PubChem.
IL-1B inflam inh = blocks inflammasome-driven IL-1 beta release. 360,000 tested, 4.7% active. THP-1 LPS/ATP IL-1B secretion, AlphaLISA, 16 h; stronger effect = lower value. activity change, % at 57.5 µM. AID 743279; in the data active = activity change below about -50%; inconclusive = mostly about -30% to -49%
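THP-1 cells pretreated 1 hr with compounds (up to 57.5 uM final), then stimulated with LPS (250 ng/mL final) plus ATP (1.25 mM final); secreted IL-1B measured by AlphaLISA after 16 hr, decreased signal indicating inhibition.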
TDP1 cell CPT = growth inhibition of DT40 Tdp1-/-;hTDP1 cells with camptothecin (screen for TDP1 inhibitors). chicken DT40 Tdp1-/-;hTDP1 cells + 20 nM CPT, ATP luminescence, 48 h. Potency, µM (doses to about 46.2 µM), without a hit: at the highest dose activity change, negative = growth inhibition, usual class: inhibitors. 420,000 tested, 12% active; also: potency is read from the fitted curve at half-maximal effect; nearly all actives have a fitted effect of over 55% in size
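Chicken DT40 Tdp1-/- cells complemented with human TDP1, 400 cells/well, exposed to compounds plus 20 nM camptothecin for at least 48 h at 37 C; viability read as ATP content by CellTiter-Glo luminescence.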
ELG1 DNA repair = ELG1-dependent DNA repair inhibition; HEK293T ELG1-luciferase reporter, luminescence, 16 h; DNA damage induced by 5-fluorouridine; Potency, µM (series often up to 46.1 µM), for the others: at the highest dose activity change, negative = inhibition, actives largely listed as inhibitors; 330,000 tested, 2.3% active; also: potency is read from the fitted curve at half-maximal effect; nearly all actives have a fitted effect of over 55% in size
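Luminescence from the luciferase reporter, measured 30 min after ONE-Glo reagent at room temperature, was the read-out. Beforehand, 2,000 cells per well were exposed for 16 hr at 37 °C to 5-fluorouridine together with compound or vehicle.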
Giardia kill = Giardia lamblia killing | activity change, % at 7.66 µM, hits read low | Giardia lamblia trophozoite viability | 340,000 tested, 0.15% active; in the data active = activity change below about -80%; inconclusive = between about -30% and that limit;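 also: parasites exposed to compound for two days anaerobically before the ATP read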
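Trophozoites 100 cells/well + cpd; 48 hrs, 37 deg C, anaerobic. ATPLite 1-Step added, 15-30 min RT, luminescence read (ATP-based viability).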
TDP1 inh = TDP1 (human) enzyme inhibition; recombinant TDP1, AlphaScreen DNA substrate cleavage; 350,000 tested, 0.28% active; Potency, µM (highest dose often 130 µM), inactives show at the highest dose activity change, negative = inhibition, usual class: inhibitors; Q9NUW8; also: potency is read from the fitted curve at half-maximal effect; nearly all actives have a fitted effect of over 40% in size
Target sequence (Q9NUW8 whole entry, looked up): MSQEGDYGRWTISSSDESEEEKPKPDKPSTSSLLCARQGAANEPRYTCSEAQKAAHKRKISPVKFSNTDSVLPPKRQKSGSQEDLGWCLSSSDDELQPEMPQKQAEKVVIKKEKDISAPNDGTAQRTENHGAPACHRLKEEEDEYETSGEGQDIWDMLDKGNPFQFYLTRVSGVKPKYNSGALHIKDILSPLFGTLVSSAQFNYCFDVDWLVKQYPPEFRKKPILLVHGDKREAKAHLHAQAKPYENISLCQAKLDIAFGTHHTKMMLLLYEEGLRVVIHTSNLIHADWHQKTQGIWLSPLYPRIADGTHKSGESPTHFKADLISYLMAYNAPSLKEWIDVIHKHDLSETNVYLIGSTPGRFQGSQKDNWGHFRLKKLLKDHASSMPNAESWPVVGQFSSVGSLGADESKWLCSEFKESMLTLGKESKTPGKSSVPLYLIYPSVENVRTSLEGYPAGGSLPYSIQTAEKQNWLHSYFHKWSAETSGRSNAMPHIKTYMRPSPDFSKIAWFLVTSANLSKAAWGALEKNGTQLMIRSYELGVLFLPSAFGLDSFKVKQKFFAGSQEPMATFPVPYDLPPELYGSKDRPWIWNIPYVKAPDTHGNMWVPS
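Tdp1 1 nM final; 15 min RT w/ cpd; substrate 15 nM, 5 min; beads 10 ug/ml, 10 min; AlphaScreen read. Neg ctrl: no enzyme.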
TDP1 cell noCPT = qHTS for Inhibitors of human tyrosyl-DNA phosphodiesterase 1 (TDP1): qHTS in cells in absence of CPT | Potency, µM (doses to about 46.2 µM), without a hit: at the top dose activity change, negative = growth inhibition, most hits filed as inhibitors | 420,000 tested, 15% active | AID 686978, 2013 | DT40 Tdp1-/- hTDP1 cells, no CPT, ATP luminescence, 48 h; also: potency is read from the fitted curve at half-maximal effect; nearly all actives have a fitted effect of over 55% in size
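Chicken DT40 Tdp1-/- cells stably complemented with human TDP1 were seeded at 400 cells/well with DMSO in place of 20 nM camptothecin. After compound pinning, cells grew at least 48 hr at 37 °C; viability read by CellTiter-Glo luminescence.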
Numbers without * were called inactive; ? = inconclusive; nt = no result shown; [ ] = another dose, or the depositor's remark. Sampled rows, rich in hits. Any-hit rate of the full collection: about 19%. Unless noted, calls follow the shape of the dose curve; as a rule, active = well fitted curve in the direction sought with a large enough effect; inconclusive = small, poorly fitted or top-dose-only effect, or another doubt; inactive = no such curve, though single readings can be large; an effect the other way counts as inactive or inconclusive. % is scaled to controls: 0 for no effect and ±100 for the full control effect.

SMILES | IL-1B inflam inh | TDP1 cell CPT | ELG1 DNA repair | Giardia kill | TDP1 inh | TDP1 cell noCPT
COc1cc2c(cc1OC)C(COc1cc(C)cc(C)c1)N(C(=O)c1ccc(S(=O)(=O)N3CCCC3)cc1)CC2 (stereo not given) | nt | ? | nt | nt | 5% | -22%
CCOC(=O)C1=CCC(c2cccc3ccccc23)N(S(=O)(=O)c2ccc(C)cc2)C1 (stereo not given) | 0 | 15µM* | nt | nt | nt | 18µM*
Cc1ccc(C(=O)OC(C)CN2CCN(C)CC2)cc1 (stereo not given) | nt | 6% | 0% | 2 | nt | -9%
COc1ccc(C2CC(=O)Nc3c2c(=O)[nH]c2nc4ccccc4n32)cc1OC (stereo not given) | nt | -3% | nt | nt | 1% | 5%
O=C1C2C(C(=O)N1c1ccncc1)C1C=CC2C12CC2 (stereo not given) | 25 | ? | 3% | -6 | 3% | -19%
COc1ccccc1CNS(=O)(=O)c1c(C)[nH]c(C)c1C(=O)N1CCCC1 | -7 | 1% | 2% | 16 | 4% | 21%
N#Cc1ccccc1COC(=O)CCC(=O)c1cccs1 | -28 | -15% | 11% | 29 | -3% | 2%
Cc1c(C)n(Cc2ccc(F)cc2)c2ccc(C(=O)NCc3ccco3)cc12 | nt | ? | nt | nt | 0% | ?
COc1ccc(C/C(C)=N/NC(=S)Nc2ccc(Cl)cc2)cc1 | 44 | 15µM* | -4% | 4 | -3% | 12µM*
COc1ccc(-n2nc3ccc(N)cc3n2)cc1 | 39 | 16µM* | nt | nt | nt | ?
Cc1ccc(N=Nc2c(N)n[nH]c2N)cc1 | -64* | 2% | ? | -3 | nt | -6%
Cc1ccc(S(=O)(=O)Cc2ccc(C(=O)NCCc3ccc(Cl)cc3)o2)cc1 | nt | 16µM* | nt | nt | -2% | 29µM*
Cc1ccc(-c2[nH]c(-c3ccc(Cl)cc3)nc2SCC(=O)NCC2CCCO2)cc1 (stereo not given) | 0 | ? | ? | -10 | -1% | 4.1µM*
CC(Sc1nnc(C2CC2)n1Cc1ccccc1)C(=O)N1CCNC1=O (stereo not given) | -14 | -9% | 10% | 2 | 1% | 1%
CCOc1cccc(CN2CCN(CCCc3ccccc3)C(CCO)C2)c1O (stereo not given) | 25 | ? | -4% | 9 | 2% | 6%
CC1CCCCC1NC(=O)CCNS(=O)(=O)c1cc(Br)cnc1N (stereo not given) | 33 | -21% | ? | -1 | 1% | ?
CCCCn1c(CNC(=O)C23CC4CC(CC(C4)C2)C3)nnc1SC(C)CC (stereo not given) | -16 | 23µM* | -5% | 31 | 3% | 21µM*
COc1ccc(Cl)cc1NS(=O)(=O)N1CCOCC1 | 8 | -1% | 9% | -1 | -9% | 20%
Cc1ccc(C(=O)Nc2sc(C)c(-c3ccccc3)c2C(N)=O)cc1[N+](=O)[O-] | -4 | 13µM* | ? | -5 | 5% | 18µM*
O=C(Nc1ccc(Cl)c(Cl)c1)OCCNC(=O)c1cccc(Cl)c1 | -14 | 6.5µM* | -7% | -17 | 5% | 12µM*
CCCn1cc(S(=O)(=O)c2ccc(CC)cc2)c(=O)c2cc(F)c(N(CC)CC)cc21 | nt | 8.2µM* | nt | nt | 6% | 9.2µM*
Cc1cc(NC(=O)Cn2c(=O)oc3cc(S(=O)(=O)N4CCCC4)ccc32)ccc1Br | nt | 21µM* | nt | nt | 14% | 15µM*
C=CCOC(=O)N[C@H](c1ccccc1)C(C(C)=O)C(C)=O | nt | nt | nt | nt | 9% | nt
CC1CCc2c(sc(NC(=O)c3ccccc3)c2C(=O)Nc2ccccc2)C1 (stereo not given) | nt | 9.2µM* | nt | nt | 0%[12.3 µM] | 21µM*
CC1CN(CCC(=O)NCc2ccc3ncccc3c2)Cc2cc(Cl)ccc2O1 (stereo not given) | nt | -6%[9.04 µM] | nt | nt | nt | ?
SMILES | IL-1B inflam inh | TDP1 cell CPT | ELG1 DNA repair | Giardia kill | TDP1 inh | TDP1 cell noCPT
CC(C)CN1CCN(Cc2cn(C)c3ccccc23)CC1CCO (stereo not given) | 13 | ? | 4% | 8 | nt | ?
Cc1ccc(CN(C)CC(=O)Nc2ccc3c(c2)CCC3)cc1 | -66* | -5% | 12% | 2 | 0% | ?
OCCCNc1cc(-c2ccccc2)nc2cc(-c3ccc(F)cc3)nn12 | -91* | 8.2µM* | ? | 9 | nt | 5.2µM*
Cc1cccc(S(=O)(=O)NC2CCCCCCC2)c1 | -6 | 21µM* | ? | -6 | 5%[0.0935 µM] | ?
Cn1c(=O)c2c(nc(SCC(=O)Nc3ccc(OC(F)(F)F)cc3)n2Cc2cccc(C(F)(F)F)c2)n(C)c1=O | nt | 10µM* | nt | nt | -1% | 8.2µM*
CCC1CCCCN1S(=O)(=O)c1ccc(NC(=O)c2ccncc2)cc1 (stereo not given) | -3 | 16µM* | 5.2µM* | 5 | 2% | 12µM*
COc1cccc(N2CCN(C(=O)c3cn(Cc4ccccc4)nc3-c3cccnc3)CC2)c1 | 71 | 2.6µM* | -4% | ? | 0% | 2.1µM*
CCOC(=O)C(C)NC(=O)c1c(C)oc2ncn(CC(C)C)c(=O)c12 (stereo not given) | nt | ? | nt | nt | 1% | 23µM*
CCN1C(=O)c2cccc3c(S(=O)(=O)Nc4ccccc4OC)ccc1c23 | -30 | 12µM* | ? | -18 | 6% | 15µM*
Cc1ccc(-c2ccc(CCC(=O)O)n2C(C)C)cc1 | 0 | ? | 7% | -1 | 4% | -2%
CC(C)c1ccc(NC(=O)c2sccc2-n2cccc2)cc1 | 16 | ? | ? | -15 | 5% | ?
O=S(=O)(c1ccc(Cl)cc1)N1CCN(c2ncccn2)CC1 | -2 | 2% | 4% | 22 | 0% | -22%
CN(C(=O)COC(=O)CN1C(=O)C2CC=CCC2C1=O)c1ccccc1 (stereo not given) | 13 | -6% | ? | -22 | 5% | -9%
Cc1cc(C(=O)Nc2ccccc2N2CCCCC2)no1 | -2 | ? | -6% | -3 | -3% | ?
CC(C)CNC(=S)NC(=O)c1ccc(Cl)cc1Cl | 71 | 13µM* | ? | -13 | 0% | ?
COc1ccc2sc(NC(=O)c3ccco3)nc2c1 | 8 | ? | ? | ? | 0% | -24%
